The list is not random: actives were taken first. Their share in the collection is about 5.9%.
VP16 counter = Gal4-VP16 reporter inhibition counter-screen. AID 2546. Drosophila S2 Gal4-VP16 UAS-luciferase, luminescence, 20 h. 310,000 compounds, 3.5% hits. Potency, µM (series often up to 53.6 µM), hits mostly inhibitors;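 note: Gal4-VP16 expression switched on by copper sulfate through the metallothionein promoter; nearly all actives have a fitted effect of over 50% in size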
FBPA coupling cs = counter-screen for Giardia aldolase inhibitors: coupling enzyme system | coupling enzyme system counterscreen, AmpLite Red fluorescence | activity change, negative = inhibition, % at 58.2 µM, hits read low | 290,000 compounds, 0.67% hits | AID 2472; in the data active = activity change below about -30%
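Counterscreen lacking aldolase: glyceraldehyde-3-phosphate coupling-enzyme reagent preincubated 10 min at RT with compound (at 57.5 uM final), then substrate/coupling system with AmpLite Red added; fluorescence read at 525/598 nm after 20 min RT.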
RORg inh = blocks mouse ROR gamma transcriptional activity; Drosophila S2 Gal4-RORgamma UAS-luciferase reporter, 20 h; Potency, µM (doses to about 53.6 µM), actives largely listed as inhibitors; AID 2551; 310,000 compounds, 5.4% hits; note: nearly all actives have a fitted effect of over 60% in size
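ROR gamma transcriptional activity was tracked as Gal4-UAS luciferase output in stably transfected Drosophila Schneider cells, with compound added 1 hr before 700 uM copper sulfate induction and a 20 hr ambient-temperature incubation.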
rTrxR1 inhibitor = inhibitors of rat thioredoxin reductase 1; 390,000 compounds, 1% hits; AID 588453; O89049; recombinant rTrxR1, NADPH fluorescence consumption, selenite substrate; Potency, µM (highest dose often 114 µM), usual class: inhibitors; note: nearly all actives have a fitted effect of over 65% in size
Target sequence (O89049 whole entry, looked up): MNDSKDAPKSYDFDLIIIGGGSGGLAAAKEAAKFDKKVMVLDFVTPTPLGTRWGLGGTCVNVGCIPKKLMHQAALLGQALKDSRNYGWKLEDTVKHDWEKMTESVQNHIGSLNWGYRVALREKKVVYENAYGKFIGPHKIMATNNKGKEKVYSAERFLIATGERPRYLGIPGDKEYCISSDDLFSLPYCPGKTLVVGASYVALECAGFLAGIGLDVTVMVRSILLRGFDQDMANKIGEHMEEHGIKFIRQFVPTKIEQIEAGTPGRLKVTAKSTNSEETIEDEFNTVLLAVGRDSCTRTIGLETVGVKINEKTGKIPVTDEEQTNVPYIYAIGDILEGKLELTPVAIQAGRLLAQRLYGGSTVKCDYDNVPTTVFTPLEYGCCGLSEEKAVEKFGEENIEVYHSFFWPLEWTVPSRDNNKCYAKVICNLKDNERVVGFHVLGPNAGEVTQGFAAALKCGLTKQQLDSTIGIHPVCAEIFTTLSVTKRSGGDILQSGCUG
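Rat TrxR1 (90 nM in the dispensed reagent) was pre-reduced with 400 uM NADPH for 5 min at room temperature, then incubated with compound for 15 min. After 400 uM selenite was added, NADPH fluorescence (Ex 340/Em 450 nm) was followed for 8 min.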
TrxR1 substrate = substrates of rat thioredoxin reductase 1; 390,000 compounds, 0.01% hits; AID 588456; purified TrxR1 substrate turnover, NADPH consumption readout; O89049; Potency, µM (doses to about 114 µM); note: nearly all actives have a fitted effect of over 50% in size
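Rat TrxR1, dispensed at 90 nM, was prereduced with 400 uM NADPH (final) for 5 min at ~22 deg C, then incubated with compound 15 min before 400 uM selenite. A first-read NADPH fluorescence drop versus no-compound background flagged substrates.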
GALK inhibitor = inhibitors of human galactokinase | Purified GALK, Kinase-Glo residual ATP luminescence | Potency, µM (titrated, usually from 57.5 µM), actives largely listed as inhibitors | P51570 | 270,000 compounds, 0.007% hits
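Compounds were pin-transferred into ATP buffer (35 uM final), then GALK plus galactose (5 nM, 100 uM final) was added. After 1 h at room temperature, Kinase-Glo Plus was added and luminescence read after 10 min.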
Hits are given with their value; [ ] = remark or other dose. Unless noted, calls come from the whole dose curve; as a rule, active = well fitted curve in the direction sought with a large enough effect; inconclusive = small, poorly fitted or top-dose-only effect, or another doubt; inactive = no such curve, though single readings can be large; an effect the other way counts as inactive or inconclusive.

For CCOc1ccc(S(=O)(=O)NCC(c2ccco2)S(=O)(=O)c2ccc(C)cc2)cc1 (stereo unspecified) the results were rTrxR1 inhibitor inactive and TrxR1 substrate inactive.
Screening Cc1cccc(C)c1NC(=S)NCCc1ccccn1 returned VP16 counter 2.82µM, FBPA coupling cs inactive, RORg inh 1.41µM, rTrxR1 inhibitor inactive, TrxR1 substrate inactive and GALK inhibitor inactive.
CCOc1nc(Oc2cccc(C(=O)O)c2)nc(Oc2cccc(C(=O)O)c2)n1 was read as VP16 counter inactive, FBPA coupling cs inactive, RORg inh inactive, rTrxR1 inhibitor inactive, TrxR1 substrate inactive and GALK inhibitor inactive.
For O=C(CCl)NCc1cc(-c2ccc(Cl)cc2)no1 the results were VP16 counter inactive, FBPA coupling cs inactive, RORg inh inconclusive, rTrxR1 inhibitor inactive, TrxR1 substrate inactive and GALK inhibitor inactive.
COc1ccc(-c2[nH]ncc2Oc2ccccc2OC)c(O)c1 was read as VP16 counter inconclusive, FBPA coupling cs inactive, RORg inh 11µM, rTrxR1 inhibitor inactive, TrxR1 substrate inactive and GALK inhibitor inactive.
`Cc1ccc(C)c(N2CCN(C(=O)c3cc4ccccn4n3)CC2)c1` gave VP16 counter inactive, FBPA coupling cs inactive, RORg inh inactive, rTrxR1 inhibitor inconclusive, TrxR1 substrate inactive and GALK inhibitor inactive.
For N#Cc1ccccc1NC(=O)CNc1ccc(Cl)c(C(F)(F)F)c1 the results were VP16 counter 11µM, FBPA coupling cs inactive, RORg inh inconclusive, rTrxR1 inhibitor inactive, TrxR1 substrate inactive and GALK inhibitor inactive.
For O=C(N/N=C/c1cn(-c2ccccc2)nc1-c1cccs1)c1ccncc1 the results were VP16 counter 2.2µM, FBPA coupling cs inactive, RORg inh 1.3µM, rTrxR1 inhibitor inactive, TrxR1 substrate inactive and GALK inhibitor inactive.
Screening CCCCNC(=S)N/N=C/C1=CCC2CC1C2(C)C (stereo unspecified) returned VP16 counter 0.89µM, FBPA coupling cs inactive, RORg inh 1.1µM, rTrxR1 inhibitor inactive, TrxR1 substrate inactive and GALK inhibitor inactive.
`O=C(/C=C/c1ccccc1)Oc1cccc2cccnc12` gave VP16 counter 4.47µM, FBPA coupling cs inactive, RORg inh 0.708µM, rTrxR1 inhibitor inactive, TrxR1 substrate inactive and GALK inhibitor inactive.
Cc1ccc([N+](=O)[O-])cc1NC(=S)NC(=O)c1cccnc1 was read as VP16 counter inactive, FBPA coupling cs inactive, RORg inh 12.6µM, rTrxR1 inhibitor inactive, TrxR1 substrate inactive and GALK inhibitor inactive.
`Cc1nc(SCC(=O)Nc2ccccc2)c2oc3ccccc3c2n1` gave VP16 counter inactive, FBPA coupling cs inactive, RORg inh inactive, rTrxR1 inhibitor inactive, TrxR1 substrate inactive and GALK inhibitor inactive.
`Cc1ccc(-c2csc3ncn(-n4c(C)ccc4C)c(=O)c23)o1` gave VP16 counter inactive, FBPA coupling cs inactive, RORg inh inactive, rTrxR1 inhibitor 32µM, TrxR1 substrate inactive and GALK inhibitor inactive.
`CCOc1ccc(NC(=O)C(c2ccccn2)N(C(=O)CCl)c2ccc(OC)cc2)cc1` (stereo unspecified) gave VP16 counter inconclusive, FBPA coupling cs -43, RORg inh inconclusive, rTrxR1 inhibitor inconclusive, TrxR1 substrate inactive and GALK inhibitor inactive.
For COc1ccc(O)c(-c2[nH]ncc2C(=O)c2cccc(C)c2)c1 the results were VP16 counter inactive, FBPA coupling cs inactive, RORg inh inactive, rTrxR1 inhibitor inactive, TrxR1 substrate inactive and GALK inhibitor inactive.
Cc1ccc2cc(CN(Cc3nnnn3Cc3ccco3)CC3CCCO3)c(=O)[nH]c2c1C (stereo unspecified) was read as VP16 counter inactive, FBPA coupling cs inactive, RORg inh inactive, rTrxR1 inhibitor 25µM, TrxR1 substrate inactive and GALK inhibitor inactive.
Screening O=C1c2sc3nc4n(c(=O)c3c2CCC1Br)CCCCC4 (stereo unspecified) returned VP16 counter 20µM, FBPA coupling cs -62, RORg inh 10µM, rTrxR1 inhibitor inactive, TrxR1 substrate inactive and GALK inhibitor inactive.
`COc1cnc(-c2ccccn2)nc1Sc1c(Cl)cccc1Cl` gave VP16 counter 10µM, FBPA coupling cs inactive, RORg inh 3.2µM, rTrxR1 inhibitor inactive, TrxR1 substrate inactive and GALK inhibitor inactive.
For O=C1NC(=S)S/C1=C/c1ccc(N2CCOCC2)o1 the results were VP16 counter inconclusive, FBPA coupling cs -51.1, RORg inh inactive, rTrxR1 inhibitor 12.6µM, TrxR1 substrate inactive and GALK inhibitor inactive.
O=C(O)/C=C/c1cnn(-c2ccccc2)c1 was read as VP16 counter 14.1µM, FBPA coupling cs inactive, RORg inh 7.94µM, rTrxR1 inhibitor inactive, TrxR1 substrate inactive and GALK inhibitor inactive.
`CCOc1ccc(NC(=O)[C@@H](NC(=O)c2ccccc2Br)C(C)C)cc1` gave VP16 counter inactive, FBPA coupling cs inactive, RORg inh inactive, rTrxR1 inhibitor inactive, TrxR1 substrate inactive and GALK inhibitor inactive.
O=[N+]([O-])c1ccccc1-c1cc(-c2cc(Cl)ccc2O)n[nH]1 was read as VP16 counter inconclusive, FBPA coupling cs inactive, RORg inh 15.8µM, rTrxR1 inhibitor inactive, TrxR1 substrate inactive and GALK inhibitor inactive.
Screening O=C(CCCOc1ccccc1)N1CCN(S(=O)(=O)c2ccccc2)CC1 returned rTrxR1 inhibitor inactive and TrxR1 substrate inactive.
Cc1c(CN2CCN(c3cccc(C(F)(F)F)c3)CC2)c(=O)n(-c2ccccc2)n1C was read as VP16 counter inactive, FBPA coupling cs inactive, RORg inh inactive, rTrxR1 inhibitor inactive, TrxR1 substrate inactive and GALK inhibitor inactive.
O=C(NN=Cc1ccccc1Cl)c1ccc([N+](=O)[O-])cc1 was read as rTrxR1 inhibitor inactive and TrxR1 substrate inactive.
For S=c1[nH]nc(CN2CCCCC2)n1-c1ccc(Cl)cc1 the results were VP16 counter inconclusive, FBPA coupling cs inactive, RORg inh 7.1µM, rTrxR1 inhibitor inactive, TrxR1 substrate inactive and GALK inhibitor inactive.
For Cc1cc(C)c2nc(Nc3nc(CSc4nc5ccccc5[nH]4)cc(=O)[nH]3)nc(C)c2c1 the results were rTrxR1 inhibitor inactive and TrxR1 substrate inactive.
Cc1cccc(NC(=O)c2ccc3c(=O)n4c(nc3c2)CCCCC4)n1 was read as rTrxR1 inhibitor inactive and TrxR1 substrate inactive.
For Cn1nnc(NC(=S)NC(=O)Cc2ccccc2)n1 the results were VP16 counter 11.2µM, FBPA coupling cs inactive, RORg inh 1.41µM, rTrxR1 inhibitor inactive, TrxR1 substrate inactive and GALK inhibitor inactive.
